Cav3 T inh: human Cav3.2 channel inhibition, primary screen. Cav3.2-expressing cells, Fluo-4 calcium fluorescence FDSS; active compounds read low. actives 4% (n = 100,000). B-score at 10 µM. O95180;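 active = single-dose well whose peak fluorescence ratio is a statistical outlier from its plate by either plate-standardised score or position-corrected B-score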
M1 antag: M1 muscarinic receptor (rat) antagonism; actives 3.4% (n = 64,000); CHO-M1 cells, Fluo-4 calcium, ACh EC80 antagonist mode; active compounds read low; B-score at 10 µM; P08482;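 active = calcium fluorescence response, raw or row-and-column corrected B-score, differing from the plate sample mean either way at a set confidence level, mostly lower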
M1 agonist: M1 muscarinic receptor agonism; CHO-M1 cells, Fluo-4 calcium fluorescence, agonist mode; active compounds read high; B-score at 10 µM; actives 3% (n = 64,000); AID 626;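 active = fluorescence rise, raw or as B-score row- and column-corrected plate score, outside the 99.7% band of its plate's samples, either direction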
PLAP activator: human PLAP activation. P05187. purified PLAP enzyme, luminescent substrate read-out; active compounds read high. activation fold at 20 µM. actives 1.2% (n = 96,000). AID 696; in the data active = activation fold above about 2
HER2 expr 66K: Her2 kinase expression inhibition | SKBR-3 HER2 protein level, AlphaScreen, 18-24 h; active compounds read low | HER2 level % of control, % at 10 µM | actives 0.69% (n = 65,000) | AID 645;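 active = HER2 level under 5% of the carrier-only control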;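 also: lower value means stronger loss of Her2 protein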
Target sequence (P04626 whole entry, looked up): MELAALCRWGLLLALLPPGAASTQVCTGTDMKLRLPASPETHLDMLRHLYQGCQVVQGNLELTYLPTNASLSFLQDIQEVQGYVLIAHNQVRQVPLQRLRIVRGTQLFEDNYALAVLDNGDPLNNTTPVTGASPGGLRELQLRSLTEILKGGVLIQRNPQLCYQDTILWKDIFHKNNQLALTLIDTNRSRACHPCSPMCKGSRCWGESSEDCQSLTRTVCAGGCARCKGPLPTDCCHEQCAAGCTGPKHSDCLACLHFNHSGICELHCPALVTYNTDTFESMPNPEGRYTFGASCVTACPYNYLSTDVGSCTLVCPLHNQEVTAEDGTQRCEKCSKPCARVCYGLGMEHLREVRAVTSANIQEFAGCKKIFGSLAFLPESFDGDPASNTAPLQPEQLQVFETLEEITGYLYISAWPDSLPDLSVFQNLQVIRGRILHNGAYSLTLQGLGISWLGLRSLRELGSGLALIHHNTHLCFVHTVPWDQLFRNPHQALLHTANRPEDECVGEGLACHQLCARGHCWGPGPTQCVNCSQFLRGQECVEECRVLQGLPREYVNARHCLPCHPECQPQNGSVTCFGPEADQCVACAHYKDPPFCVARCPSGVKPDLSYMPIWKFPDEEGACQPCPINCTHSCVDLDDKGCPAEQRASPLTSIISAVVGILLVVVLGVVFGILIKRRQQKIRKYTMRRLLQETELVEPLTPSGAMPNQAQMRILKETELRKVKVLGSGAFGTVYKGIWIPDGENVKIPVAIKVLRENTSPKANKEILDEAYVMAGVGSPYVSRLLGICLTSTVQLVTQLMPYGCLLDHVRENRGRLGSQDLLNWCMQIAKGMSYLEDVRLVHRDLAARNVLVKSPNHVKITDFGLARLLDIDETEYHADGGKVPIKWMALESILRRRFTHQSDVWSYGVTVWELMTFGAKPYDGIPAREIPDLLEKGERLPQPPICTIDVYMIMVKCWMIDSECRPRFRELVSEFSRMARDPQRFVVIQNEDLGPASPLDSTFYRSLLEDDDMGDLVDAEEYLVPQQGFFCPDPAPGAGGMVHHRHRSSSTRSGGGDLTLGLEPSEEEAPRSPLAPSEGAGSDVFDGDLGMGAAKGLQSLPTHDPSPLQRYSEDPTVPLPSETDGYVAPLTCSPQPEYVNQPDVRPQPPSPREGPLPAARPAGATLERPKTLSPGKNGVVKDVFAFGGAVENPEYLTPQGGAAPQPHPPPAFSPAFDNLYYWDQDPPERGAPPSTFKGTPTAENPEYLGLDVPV
A number is an active result; n = inactive; x = not tested or not shown. Most compounds without a hit are left out; they make up all but 7.9% or so of the library.

SMILES	Cav3 T inh	M1 antag	M1 agonist	PLAP activator	HER2 expr 66K
COc1cccc(NC(=O)C(NCCC(C)C)c2ccccc2)c1 (centres undefined)	-6.16	x	x	n	x
CSc1ccc(CN2CCC(O)CC2)cc1	x	n	n	x	n
CN1C(=O)c2ccc(N3CCCC3)cc2C1=O	n	n	13	n	n
O=C(c1ccc2c(c1)N(Cc1ccccc1)CCS2)N1CCCCC1	-8.31	x	x	n	x
CC1(C)OC(=O)C(=NNc2ccc(Cl)cc2)C(=O)O1	n	x	x	n	x
O=C(Nc1ccccc1)C1=C[C@H](c2ccc(Br)cc2)C[C@H](OCc2ccc(CO)cc2)O1	n	x	x	x	x
CC(=O)c1ccc(NC(=O)CSc2nnc(Cc3cccn3C)n2-c2ccc(F)cc2)cc1	n	n	n	n	n
NCCCC[C@@H]1NC(=O)c2cc([N+](=O)[O-])cc(I)c2SC[C@@H](C(N)=O)NC(=O)[C@H](Cc2ccc(O)cc2)NC1=O	n	x	x	x	x
CN(C(=S)Nc1ccc(F)cc1)C1(c2ccccc2Cl)CCCCC1=O (centres undefined)	n	x	x	n	x
O=C(CSc1ccccc1C(=O)NCCCN1CCCC1=O)NCc1ccco1	n	n	n	n	n
Cc1cc(C)c2c(-n3cccc3)c(C(=O)NNS(=O)(=O)c3ccccc3)sc2n1	n	x	x	n	x
C=CCOC(=O)C1=C[C@@H](c2csc3ccccc23)C[C@@H](OCCCCO)O1	n	x	x	x	x
Cn1cccc1Cc1nnc(SCC(=O)Nc2cccc(F)c2)n1-c1ccc(F)cc1	-7.32	n	n	n	n
CSc1nc(C)cc(C)c1S(=O)(=O)c1ccccc1C	-6.53	x	x	n	x
CC(NC(=O)Cc1ccc(F)cc1)C(c1cccs1)N1CCN(C)CC1 (centres undefined)	n	n	n	x	n
O=C(OCc1ccccc1)c1cccc(-c2nnn(Cc3ccccc3)n2)c1	-4.1	x	x	n	x
Cc1c(Cl)c([N+](=O)[O-])nn1Cc1ccc(C(=O)N/N=C\c2cccc(Br)c2)o1	-6.4	x	x	n	x
CC1CC(C)CN(c2nc3c(c(=O)n(C)c(=O)n3C)n2CCSc2nc3ccccc3o2)C1 (centres undefined)	x	n	n	x	n
Nc1c(C(=O)C2CC2)sc2nc(-c3cccs3)cc(C(F)(F)F)c12	-7.9	x	x	n	x
O=C(CSc1ncccc1-c1nc2ccccc2[nH]1)NCc1ccco1	n	n	n	2	n
Cc1ccc(N(C(=O)Cn2nnc(-c3ccc(F)cc3)n2)C(CC(C)C)C(=O)NCC2CCCO2)cc1 (centres undefined)	-7.4	x	x	n	x
CC(=O)C1=C(C)Nc2ncnn2C1c1ccccc1OCc1ccccc1 (centres undefined)	n	n	n	n	n
Cc1cc(-n2c(C)cc(C(=O)CN3C(=O)NC4(CCCCC4)C3=O)c2C)no1	n	1.7	n	n	n
CCOP(=O)(c1ccccc1Cl)C1(O)CCCCC1 (centres undefined)	n	n	n	n	-28
Cc1nnc(Sc2nc(Sc3nnc(C)s3)nc(N3CCN(C)CC3)n2)s1	x	n	n	x	-33.3
SMILES	Cav3 T inh	M1 antag	M1 agonist	PLAP activator	HER2 expr 66K
O=S1(=O)N=C(N2CCCc3ccccc32)c2ccccc21	n	n	n	n	n
Cc1nc2cc(N3CCCCC3)c(NC(=O)c3ccncc3)cc2c(=O)n1Cc1ccc(Cl)cc1	x	x	x	n	x
CCOc1ccc(NC(=O)CNC(=O)c2cn(-c3ccccc3OC)c(=O)c3ccccc23)cc1	n	x	x	2	x
CC(C)CCNC(=O)CN(C(=O)Cn1nnc(-c2ccccc2F)n1)c1cccc2c1CCCC2	-8	x	x	2.6	x
CCOC(=O)N1CCN(C(=O)CSCc2nc(-c3ccccc3C)oc2C)CC1	n	n	n	n	-23
O=C(CSc1ccc(-c2nc3ccccc3[nH]2)cn1)N1CCN(C(=O)c2ccco2)CC1	n	n	12	n	n
COc1ccc(C(=O)N/N=C/c2ccc3cccc(OCc4ccccc4)c3n2)cc1	n	x	x	n	x
COc1cccc(-c2nn(C)c3sc(C(=O)N4CCN(c5ccccn5)CC4)cc23)c1	n	n	n	n	n
CC1=C(C#N)c2nc(N)c(C#N)c(C)c2/C1=C\c1ccccc1	x	n	n	x	n
N#Cc1nc(-c2cccs2)oc1NCc1ccc2c(c1)OCO2	-5.62	n	n	n	n
CN(C)c1nc(Oc2ccc(=O)[nH]n2)nc(N2CCCCC2)n1	n	n	n	n	n
CCn1c(SCC(=O)Nc2oc(-c3ccccc3)c(-c3ccccc3)c2C#N)nnc1-c1cc(OC)cc(OC)c1	n	x	x	2.2	x
COc1ccc(NC(=O)c2cc3c(-c4ccc(OC)c(OC)c4)nn(C)c3s2)cc1OC	n	x	x	2.3	x
Cc1cccc(C)c1NC(=O)CS(=O)CC(=O)NC1CCN(Cc2ccccc2)CC1 (centres undefined)	n	n	n	n	n
Cn1c(/N=C/c2cc(Cl)ccc2O)nc2ccccc21	-4.83	n	2.47	n	n
COc1ccc(-n2c(Cc3cccn3C)nnc2SCC(=O)Nc2cccc(Cl)c2)cc1	-12.7	n	n	n	n
Cc1cccc(OCC(=O)Nc2ccccc2N2CCN(C(=O)C(C)C)CC2)c1C	-4.9	n	n	n	n
CCCCNC(=O)CCC(=O)Nc1ncc(-c2ccc(C)cc2)n1C	n	n	n	2	n
Cc1c(NC(=O)OCCNC(=O)COc2c(Cl)cccc2Cl)sc(=S)n1C	n	x	x	n	x
COc1ccccc1CNC(=O)c1c(N)n(CCCN2CCOCC2)c2nc3ccccc3nc12	x	x	x	n	x
COc1ccc(-c2c(C)nn3c(N4CCC(C(=O)NCCN(C)C)CC4)cc(C)nc23)cc1OC	3.1	n	n	n	n
CCOc1ccc(-c2nnc(-c3ccccc3)o2)cc1	-2.9	x	x	x	x
Cc1ccccc1NC(=O)c1c(-c2ccccc2)noc1C	n	n	n	n	n
CN(C)S(=O)(=O)c1ccc(S(=O)(=O)N(Cc2ccccn2)Cc2ccco2)cc1	x	x	x	x	n
CCOc1cc(S(=O)(=O)NCCc2ccccc2C)c(OCC)cc1-n1cnnn1	n	n	n	n	n
SMILES	Cav3 T inh	M1 antag	M1 agonist	PLAP activator	HER2 expr 66K
Cc1ccccc1NC(=O)NCCCN1CCN(c2ccccc2)CC1	n	x	x	2.8	x
O=C(Oc1ccc(OC(=O)c2ccncc2)cc1)c1ccncc1	x	n	n	x	n
CC(C)Oc1ccc(CNC(=O)CC(c2ccccc2)c2cc(Cl)ccc2O)cc1 (centres undefined)	-3.5	x	x	n	x
CN1CC(=O)N/C1=N\C(=O)Nc1ccc2c(c1)N(C)C(=O)CS2	n	n	n	2.8	n
CCOC(=O)Cc1csc(NC(=O)COc2ccccc2OCC)n1	n	x	x	n	x
COc1cccc(Cn2nnc(C(=O)NCc3ccccc3Cl)c2N)c1	-3.9	n	n	n	n
CCCOc1ccc(/C=c2\sc3nc(-c4ccco4)nn3c2=O)cc1OCC	x	n	25	n	n
Clc1ccc(Cn2nnc(-c3ccccc3)n2)cc1	n	x	x	x	x
C#C[C@]1(O)CCC2C3CCC4=Cc5oncc5CC4(C)C3CCC21C (some centres undefined)	-4.8	x	x	x	x
C=CCOC(=O)N1CCN(c2cccc(C(F)(F)F)c2)CC1	n	n	n	n	n
COCCNC(=O)NC1(C(F)(F)F)Oc2ccc(Cl)cc2O1 (centres undefined)	n	n	n	n	n
O=C(NC1CC2CCCC(C1)N2C(=O)Nc1ccc(Cl)c(C(F)(F)F)c1)C1CC1 (centres undefined)	-5.7	x	x	n	x
